Reference: PubChem BioAssay
For some assays here: Results with a measured potency or affinity are listed apart. Calls of active or inactive are those of the source.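 The calls were made as follows, unless noted: active = primary screen hit whose fluorescence ratio, in both repeats, exceeds the weak agonist control mean by 3 SD; inactive = the rest.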

Assays:
[1] = tested on: TRPC4 beta (transient receptor potential cation channel C4), mouse; test: TRPC4 cation channel opening, retest – cell-based, Fluo4 calcium, HEK293 TRPC4beta/mu-opioid, duplicates, 10 µM, confirmation (AID 2426;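 active = fluorescence ratio normalized to control raised more than 50% in primary screen plus both repeat runs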); details: Fluo4 calcium fluorescence, at 10 µM; stronger effect = higher value
[2] = tested on: transient receptor potential cation channel C4 beta (TRPC4), mouse; test: TRPC4 cation channel opening, second retest – cell-based, second round, Fluo4, HEK293 TRPC4beta/mu-opioid, 1 µM, confirmation (AID 2461;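 active = primary screen active and over 50% activation in each of two duplicate runs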); details: Fluo4 calcium fluorescence, at 1 µM; stronger effect = higher value
[3] = tested on: TRPC4 (transient receptor potential cation channel C4 beta), mouse; test: potentiation of DAMGO EC20 TRPC4 response – cell-based, second round, Fluo-4, HEK293 TRPC4beta/mu-opioid, 1 µM, confirmation (AID 2554); details: DAMGO EC20, Fluo-4 calcium flux, at 1 µM; stronger effect = higher value
[4] = tested on: TRPC4 beta (transient receptor potential cation channel C4), mouse; test: potentiation of DAMGO EC20 TRPC4 response – cell-based, Fluo-4, HEK293 TRPC4beta/mu-opioid, confirmation (AID 2555;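 active = primary screen hit whose calcium fluorescence ratio, in both repeats, exceeds the weak agonist control mean by 3 SD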); details: DAMGO EC20, Fluo-4 calcium flux, at 10 µM; stronger effect = higher value
[5] = target: Short transient receptor potential channel 4 (Mus musculus) (UniProt Q9QUQ5); test: blockers of DAMGO-evoked TRPC4 calcium flux – cell-based, Fluo4, HEK293 TRPC4beta/mu-opioid, confirmation (AID 2636;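 active = calcium signal cut by more than 3 SD below the full-agonist control yet still positive, in both repeats and the earlier primary screen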); details: at 10 µM; stronger effect = higher value
Chain of Short transient receptor potential channel 4 (Mus musculus) (Q9QUQ5 whole entry, looked up): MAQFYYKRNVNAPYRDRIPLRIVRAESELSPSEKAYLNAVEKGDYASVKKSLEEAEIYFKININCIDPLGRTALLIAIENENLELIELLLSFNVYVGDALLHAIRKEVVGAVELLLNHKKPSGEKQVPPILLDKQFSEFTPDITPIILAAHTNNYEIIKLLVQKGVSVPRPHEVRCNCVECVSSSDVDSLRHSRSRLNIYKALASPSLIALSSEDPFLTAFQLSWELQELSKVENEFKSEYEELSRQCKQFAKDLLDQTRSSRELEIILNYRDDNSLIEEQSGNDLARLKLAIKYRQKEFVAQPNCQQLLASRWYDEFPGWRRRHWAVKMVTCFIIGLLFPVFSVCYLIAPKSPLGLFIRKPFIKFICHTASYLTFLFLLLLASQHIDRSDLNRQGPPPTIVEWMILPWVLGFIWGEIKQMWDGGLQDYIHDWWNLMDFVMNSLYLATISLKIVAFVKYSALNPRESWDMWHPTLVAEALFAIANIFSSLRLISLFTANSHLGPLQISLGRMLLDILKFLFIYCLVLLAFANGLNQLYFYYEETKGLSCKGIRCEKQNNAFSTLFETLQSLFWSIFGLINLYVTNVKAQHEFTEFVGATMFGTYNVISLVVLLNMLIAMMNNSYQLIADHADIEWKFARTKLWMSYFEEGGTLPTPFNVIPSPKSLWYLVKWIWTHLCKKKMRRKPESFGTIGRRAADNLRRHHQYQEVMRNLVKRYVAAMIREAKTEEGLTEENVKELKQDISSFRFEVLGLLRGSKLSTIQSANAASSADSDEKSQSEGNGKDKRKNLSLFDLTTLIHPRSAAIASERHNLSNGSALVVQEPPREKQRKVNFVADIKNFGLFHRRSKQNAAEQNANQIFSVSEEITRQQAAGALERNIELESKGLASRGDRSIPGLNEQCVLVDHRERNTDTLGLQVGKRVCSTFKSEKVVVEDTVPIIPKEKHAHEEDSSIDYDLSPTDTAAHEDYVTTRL

[6] = target: Short transient receptor potential channel 4 (Mus musculus) (UniProt Q9QUQ5); test: blockers of DAMGO-evoked TRPC4 calcium flux – cell-based, second round, Fluo4, HEK293 TRPC4beta/mu-opioid, 1 µM, confirmation (AID 2637;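 active = calcium signal ratio cut to more than 3 SD under the fully stimulated control mean yet still positive, in both repeats and the primary screen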;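 as to inhibition: percent of integrated ratio relative to wells lacking test compound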); details: at 1 µM; stronger effect = higher value
[7] = target: Short transient receptor potential channel 4 (Mus musculus) (UniProt Q9QUQ5); test: calcium entry via TRPC4 opening agents – cell-based, HEK293 TRPC4/mu-opioid, Fluo-4 calcium, dose response (AID 434937;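 active = primary screen activator hit with a dose response curve and TRPC4 channel activation at any tested dose; inactive = no activation, no dose response, or not a primary hit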)
[8] = target: Short transient receptor potential channel 4 (Mus musculus) (UniProt Q9QUQ5); test: potentiation of DAMGO-evoked TRPC4 calcium signal – cell-based, HEK293 TRPC4/mu-opioid, Fluo-4 calcium, EC20 DAMGO, dose response (AID 434941;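 active = earlier screen potentiator hit that boosts the TRPC4 ion channel at some dose, with a dose response; inactive = no potentiation, no dose response, or not a prior hit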;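 also: calcium entry triggered by an EC20 dose of DAMGO at the co-expressed mu-opioid receptor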)
[9] = target: Short transient receptor potential channel 6 (Mus musculus) (UniProt Q61143); test: TRPC6 blockade by TRPC4 inhibitor hits – cell-based, HEK293, membrane potential dye, duplicate, selectivity assay for TRPC4 inhibitor project, confirmation (AID 434948;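 active = active in primary screen and both duplicates, each dropping signal beyond three positive-control SD with fluorescence still positive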); details: HEK293 TRPC6, membrane potential dye fluorescence, at 10 µM, stimulated with maximal-effect acetylcholine; stronger effect = higher value
Chain of Short transient receptor potential channel 6 (Mus musculus) (Q61143 whole entry, looked up): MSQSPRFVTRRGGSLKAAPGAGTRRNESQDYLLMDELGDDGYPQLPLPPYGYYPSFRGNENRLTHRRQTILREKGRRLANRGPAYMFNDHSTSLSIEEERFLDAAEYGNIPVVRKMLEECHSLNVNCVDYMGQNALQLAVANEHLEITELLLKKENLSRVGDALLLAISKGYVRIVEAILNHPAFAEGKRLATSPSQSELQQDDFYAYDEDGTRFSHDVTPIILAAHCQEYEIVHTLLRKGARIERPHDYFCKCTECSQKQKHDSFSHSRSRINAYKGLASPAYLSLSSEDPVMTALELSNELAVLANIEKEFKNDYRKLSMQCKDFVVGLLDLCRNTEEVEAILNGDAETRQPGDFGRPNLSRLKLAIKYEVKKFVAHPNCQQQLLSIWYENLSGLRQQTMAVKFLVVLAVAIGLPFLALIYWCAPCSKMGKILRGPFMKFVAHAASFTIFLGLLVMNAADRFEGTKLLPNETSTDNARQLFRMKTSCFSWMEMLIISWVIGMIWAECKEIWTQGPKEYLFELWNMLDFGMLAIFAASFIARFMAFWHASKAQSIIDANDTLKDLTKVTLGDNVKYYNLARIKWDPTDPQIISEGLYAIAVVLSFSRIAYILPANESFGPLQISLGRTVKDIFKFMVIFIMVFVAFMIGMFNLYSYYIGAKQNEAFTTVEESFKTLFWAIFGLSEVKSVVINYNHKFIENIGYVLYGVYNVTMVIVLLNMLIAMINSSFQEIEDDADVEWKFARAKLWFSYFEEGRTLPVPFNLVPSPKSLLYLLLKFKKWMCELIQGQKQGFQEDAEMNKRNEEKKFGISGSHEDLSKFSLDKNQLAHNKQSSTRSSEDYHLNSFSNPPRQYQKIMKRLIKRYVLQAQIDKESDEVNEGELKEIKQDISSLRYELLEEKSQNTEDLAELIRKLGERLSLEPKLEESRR

[10] = target: Short transient receptor potential channel 6 (Mus musculus) (UniProt Q61143); test: TRPC6 opening by TRPC4 activator hits – cell-based, HEK293, membrane potential dye, duplicate, selectivity assay for TRPC4 activator project, confirmation (AID 434950;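 active = membrane potential signal rise above negative control mean plus 3 SD in both duplicates, also active in the earlier TRPC4 screen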); details: HEK293 TRPC6, membrane potential fluorescence, at 10 µM; activation: stronger effect = higher value; outcome: activation
[11] = target: Short transient receptor potential channel 6 (Mus musculus) (UniProt Q61143); test: positive modulators of mouse TRPC6 channel – HEK293 cells, membrane potential dye, duplicate, selectivity assay for TRPC4 potentiator project, confirmation (AID 434952;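 active = compound raising the membrane signal above positive-control mean plus 3 SD in both repeats, and a primary screen hit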); details: HEK293 TRPC6, membrane potential dye fluorescence, at 10 µM, maximal acetylcholine added after compound; stronger effect = higher value
[12] = target: Short transient receptor potential channel 4 (Mus musculus) (UniProt Q9QUQ5); test: calcium flux activators in TRPC4/5HT1a cells, counter-screen for TRPC4 activator project, cell-based, second counter screen, HEK293 TRPC4/5HT1a, Fluo-4 (AID 434977;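 active = calcium signal rise above buffer-control mean plus 5 SD in both duplicates, and also a hit in the primary screen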); details: Fluo-4 calcium flux, at 10 µM; stronger effect = higher value
[13] = serotonin-gated TRPC4 signal block – cell-based, second counter screen, HEK293 TRPC4/5HT1a, Fluo-4, counter-screen for TRPC4 inhibitor project, confirmation (AID 434978;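 active = primary screen active whose calcium signal fell more than 3 SD beyond the full-serotonin control mean in both duplicate plates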;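 as to outcome: serotonin given first at submaximal then at maximal dose after compound preincubation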); details: Fluo-4 calcium flux, at 10 µM, serotonin added to trigger calcium flux; stronger effect = higher value
[14] = tested on: TRPC4 (mouse), co-expressed with 5HT1a in HEK293; test: enhancement of serotonin-evoked TRPC4 response – cell-based, second counter screen, HEK293 TRPC4/5HT1a, Fluo-4, counter-screen for TRPC4 potentiator project, confirmation (AID 434979;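 active = signal rise over 3 SD above mean of control wells given weak agonist, in both repeats and first screen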); details: Fluo-4 calcium flux, at 10 µM, serotonin added at its EC20 dose; stronger effect = higher value
[15] = nonspecific calcium rise without TRPC4 – cell-based, HEK293 mu-opioid receptor line, counter-screen for TRPC4 activator project, confirmation (AID 449723;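 active = hit in primary screen, with calcium signal over 5 SD above buffer well mean in both duplicates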;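 also: counter screen cells carry the mu-opioid receptor alone and lack TRPC4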); details: HEK293 mu-opioid cells, Fluo-4 calcium fluorescence, at 10 µM; stronger effect = higher value
[16] = nonspecific potentiation of DAMGO calcium response – cell-based, HEK293 mu-opioid receptor line, counter-screen for TRPC4 allosteric potentiator project, confirmation (AID 449724;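 active = calcium signal rise more than 3 SD above the low-dose agonist control mean, in both duplicate plates and the primary screen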); details: HEK293 mu-opioid receptor cells, Fluo-4 calcium flux, at 10 µM, compound added before EC20 DAMGO stimulus; stronger effect = higher value
[17] = nonspecific flux increase, KCNQ1-free cells – parental CHO cells, counter-screen for KCNQ1 potentiator project (AID 493006;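 active = duplicate-averaged activation above buffer control mean plus 5 SD of those controls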;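 as to activation: fluorescence ratio of max minus min over baseline after K+ and Tl+ depolarization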); details: parental CHO-K1 cells, FluxOR thallium flux, at 10 µM; stronger effect = higher value
[18] = target: Potassium voltage-gated channel subfamily KQT member 1 (Homo sapiens) (UniProt P51787); test: enhancement of KCNQ1 channel thallium flux – FluxOR thallium flux, CHO cells, duplicates, confirmation (AID 493007;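 active = potentiation averaged over duplicate wells exceeding buffer-only control mean by more than 3 SD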;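 as to outcome: cells depolarized by a potassium plus thallium sulfate stimulus after compound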;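 as to potentiation: 0% = buffer-only wells and 100% = R-L3 activator control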); details: KCNQ1 cell line, FluxOR thallium flux fluorescence, at 10 µM; stronger effect = higher value, % of reference activator effect, buffer zero
Chain of Potassium voltage-gated channel subfamily KQT member 1 (Homo sapiens) (P51787 whole entry, looked up): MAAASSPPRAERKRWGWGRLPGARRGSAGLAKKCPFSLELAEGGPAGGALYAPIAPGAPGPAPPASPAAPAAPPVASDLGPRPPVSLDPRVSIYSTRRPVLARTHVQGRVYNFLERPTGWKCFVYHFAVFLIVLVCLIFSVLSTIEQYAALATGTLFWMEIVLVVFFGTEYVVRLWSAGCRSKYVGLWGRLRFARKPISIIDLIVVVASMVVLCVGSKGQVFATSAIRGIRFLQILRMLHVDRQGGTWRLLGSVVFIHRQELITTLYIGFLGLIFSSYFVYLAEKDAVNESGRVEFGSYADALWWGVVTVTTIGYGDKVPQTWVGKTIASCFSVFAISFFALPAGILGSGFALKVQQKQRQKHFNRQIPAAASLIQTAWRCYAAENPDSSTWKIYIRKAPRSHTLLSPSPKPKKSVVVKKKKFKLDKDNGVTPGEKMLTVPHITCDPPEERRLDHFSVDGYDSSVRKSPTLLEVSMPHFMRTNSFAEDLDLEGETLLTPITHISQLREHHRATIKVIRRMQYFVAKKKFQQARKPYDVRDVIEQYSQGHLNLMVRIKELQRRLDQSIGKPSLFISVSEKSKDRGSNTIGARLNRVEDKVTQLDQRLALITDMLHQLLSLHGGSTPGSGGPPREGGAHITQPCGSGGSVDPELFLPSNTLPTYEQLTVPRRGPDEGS

[19] = target: Potassium voltage-gated channel subfamily KQT member 2 (Rattus norvegicus) (UniProt O88943); test: KCNQ2 thallium flux enhancement – KCNQ2-CHO-K1 cells, selectivity assay for KCNQ1 potentiator project (AID 493009;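 active = mean duplicate potentiation above the buffer control mean plus 5 SD of buffer wells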;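 also: assay conditions were tuned for KCNQ1 rather than KCNQ2 modulators; signal is max minus min fluorescence divided by baseline after thallium stimulus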); details: FluxOR thallium flux fluorescence, at 10 µM; stronger effect = higher value, scaled: buffer 0, activator control 100
Chain of Potassium voltage-gated channel subfamily KQT member 2 (Rattus norvegicus) (O88943 whole entry, looked up): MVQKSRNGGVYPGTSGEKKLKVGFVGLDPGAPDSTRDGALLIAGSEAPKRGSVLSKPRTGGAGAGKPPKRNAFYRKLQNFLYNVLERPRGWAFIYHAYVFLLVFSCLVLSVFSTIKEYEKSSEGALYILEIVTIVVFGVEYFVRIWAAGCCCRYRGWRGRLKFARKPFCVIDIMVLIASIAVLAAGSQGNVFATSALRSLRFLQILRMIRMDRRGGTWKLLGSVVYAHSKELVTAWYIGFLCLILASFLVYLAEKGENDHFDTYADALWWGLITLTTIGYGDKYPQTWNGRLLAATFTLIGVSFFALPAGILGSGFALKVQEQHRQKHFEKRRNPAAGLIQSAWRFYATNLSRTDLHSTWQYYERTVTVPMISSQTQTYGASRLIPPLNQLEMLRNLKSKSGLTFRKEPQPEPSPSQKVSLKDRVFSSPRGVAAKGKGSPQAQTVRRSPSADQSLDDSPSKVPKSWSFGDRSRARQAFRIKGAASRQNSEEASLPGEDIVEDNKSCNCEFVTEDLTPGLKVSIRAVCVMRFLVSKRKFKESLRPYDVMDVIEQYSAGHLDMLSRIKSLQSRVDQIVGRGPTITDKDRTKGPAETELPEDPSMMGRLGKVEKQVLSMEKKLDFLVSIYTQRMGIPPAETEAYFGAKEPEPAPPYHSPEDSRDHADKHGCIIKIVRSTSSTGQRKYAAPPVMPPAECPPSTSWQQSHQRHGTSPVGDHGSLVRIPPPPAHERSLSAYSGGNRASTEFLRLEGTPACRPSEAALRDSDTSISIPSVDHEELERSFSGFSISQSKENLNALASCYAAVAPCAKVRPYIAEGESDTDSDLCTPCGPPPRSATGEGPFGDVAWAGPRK

[20] = target: Short transient receptor potential channel 4 (Mus musculus) (UniProt Q9QUQ5); test: block of DAMGO-driven TRPC4 calcium entry – cell-based, HEK293 TRPC4/mu-opioid, Fluo-4 calcium, dose response (AID 434942;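 active = primary screen inhibitor hit that blocks the TRPC4 channel at some tested dose, yielding a dose curve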)

Cc1ccc(OCC(COCc2ccccc2)NC(C)C)cc1 (centres undefined)
inactive: outcome [1] | outcome [2] | outcome [3] | outcome [4] | outcome [6] | outcome [7] | outcome [8] | outcome [10] | outcome [11] | outcome [12] | outcome [14] | outcome [15] | outcome [16]
active: inhibition [5] 85% | inhibition [9] 5% | inhibition [13] 42.1%

CC(=O)C1=C(S(=O)(=O)c2ccc(C)cc2)CS(=O)(=O)C1
active: inhibition [5] 74% | inhibition [6] 39% | inhibition [13] 12.2% | potentiation [19] 200%
inactive: outcome [1] | outcome [2] | outcome [3] | outcome [4] | outcome [7] | outcome [8] | outcome [9] | outcome [10] | outcome [11] | outcome [12] | outcome [14] | outcome [15] | outcome [16] | outcome [17] | outcome [18]

CCCC1(c2ccccc2)NC(=O)N(CC(=O)c2[nH]c(C)c(C(=O)OCC)c2C)C1=O (centres undefined)
active: potentiation [4] 18% | potentiation [14] 35.6%
inactive: outcome [1] | outcome [2] | outcome [3] | outcome [5] | outcome [6] | outcome [7] | outcome [20] | outcome [9] | outcome [10] | outcome [11] | outcome [12] | outcome [13] | outcome [15] | outcome [16]

Cc1ccc(/C=C/C(=O)c2ccc(O)cc2)cc1
active: inhibition [5] 76% | inhibition [6] 38% | inhibition [13] 15.8%
inactive: outcome [1] | outcome [2] | outcome [3] | outcome [4] | outcome [7] | outcome [8] | outcome [9] | outcome [10] | outcome [11] | outcome [12] | outcome [14] | outcome [15] | outcome [16] | outcome [17] | outcome [18] | outcome [19]

CNc1nc(N2CCc3ccccc32)ncc1F
inactive: outcome [1] | outcome [2] | outcome [5] | outcome [6] | outcome [7] | outcome [20] | outcome [9] | outcome [10] | outcome [11] | outcome [12] | outcome [13] | outcome [15] | outcome [16]
active: potentiation [3] 27% | potentiation [4] 75% | potentiation [14] 103%

O=C(Nc1cccc(Cl)c1)c1cnn2cccnc12
active: potentiation [3] 16% | potentiation [4] 14% | potentiation [14] 43%
inactive: outcome [1] | outcome [2] | outcome [5] | outcome [6] | outcome [7] | outcome [20] | outcome [9] | outcome [10] | outcome [11] | outcome [12] | outcome [13] | outcome [15] | outcome [16]

CC(C1CC2CCC1C2)n1c(-c2cccs2)n[nH]c1=S (centres undefined)
inactive: outcome [1] | outcome [2] | outcome [3] | outcome [4] | outcome [6] | outcome [7] | outcome [8] | outcome [9] | outcome [10] | outcome [11] | outcome [12] | outcome [14] | outcome [15] | outcome [16] | outcome [17]
active: inhibition [5] 54% | inhibition [13] 34% | potentiation [18] 48% | potentiation [19] 148%

Cc1cc(-c2ccc(C)c(S(=O)(=O)N3CCN(c4ccccn4)CC3)c2)on1
inactive: outcome [1] | outcome [2] | outcome [3] | outcome [5] | outcome [6] | outcome [7] | outcome [20] | outcome [9] | outcome [10] | outcome [11] | outcome [12] | outcome [13] | outcome [15] | outcome [16]
active: potentiation [4] 18% | potentiation [14] 16.4%

O=C(Nc1cccc(Cl)c1)N1CCN(C/C=C/c2ccccc2)CC1
active: potentiation [14] 19.8%
inactive: outcome [1] | outcome [2] | outcome [3] | outcome [4] | outcome [5] | outcome [6] | outcome [7] | outcome [20] | outcome [9] | outcome [10] | outcome [11] | outcome [12] | outcome [13] | outcome [15] | outcome [16]

CC1Cc2ccccc2N1C(=O)CSc1nc2c(c(=O)n(C)c(=O)n2C)n1Cc1ccc(F)cc1 (centres undefined)
inactive: outcome [1] | outcome [2] | outcome [5] | outcome [6] | outcome [7] | outcome [20] | outcome [9] | outcome [10] | outcome [11] | outcome [12] | outcome [13] | outcome [15] | outcome [16]
active: potentiation [3] 36% | potentiation [4] 40% | potentiation [14] 67.1%

Cc1nc2c3cc(Cl)ccc3n(CCN3CCCCC3)c2s1
active: inhibition [5] 72% | inhibition [9] 39.5% | inhibition [13] 28.7%
inactive: outcome [1] | outcome [2] | outcome [3] | outcome [4] | outcome [6] | outcome [7] | outcome [8] | outcome [10] | outcome [11] | outcome [12] | outcome [14] | outcome [15] | outcome [16] | outcome [17] | outcome [18] | outcome [19]

Cc1cc(OCC(=O)N(C(C)C)C(C)C)cc(C)c1Br
active: potentiation [4] 22% | potentiation [14] 31.9%
inactive: outcome [1] | outcome [2] | outcome [3] | outcome [5] | outcome [6] | outcome [7] | outcome [20] | outcome [9] | outcome [10] | outcome [11] | outcome [12] | outcome [13] | outcome [15] | outcome [16]

Cc1cc2oc(C(=O)N(Cc3ccccc3)C3CCS(=O)(=O)C3)cc(=O)c2cc1Cl (centres undefined)
active: potentiation [4] 47% | potentiation [14] 68.1%
inactive: outcome [1] | outcome [2] | outcome [3] | outcome [5] | outcome [6] | outcome [7] | outcome [20] | outcome [9] | outcome [10] | outcome [11] | outcome [12] | outcome [13] | outcome [15] | outcome [16]

S=c1[nH]nc(-c2cc3c(s2)-c2ccccc2CC3)o1
active: inhibition [5] 97% | inhibition [13] 32.1% | activation [17] 810% | potentiation [18] 241% | potentiation [19] 809%
inactive: outcome [1] | outcome [2] | outcome [3] | outcome [4] | outcome [6] | outcome [7] | outcome [8] | outcome [9] | outcome [10] | outcome [11] | outcome [12] | outcome [14] | outcome [15] | outcome [16]
